# From the supplement of paper PMC8728848
# The full list was thinned out, with the strongest signals kept by preference.
# B1: TbCVNHOb (Tuber borchii) (protein)
# chain: GSHIGPYMSFYASSEDVRTIEEGGRTWLVGRARRADGSWQDIKLDLDNIIGNRDGHLTWGEQNFTQSASDIRFNFEGGSNVPVLRAKLRNAAGGEQESDLNLGERLTNNNGDLVFN
# B2: MLTim-4 (Mus musculus), Q6U7R4 (protein)
# chain: MSKGLLLLWLVTELWWLYLTPAASEDTIIGFLGQPVTLPCHYLSWSQSRNSMCWGKGSCPNSKCNAELLRTDGTRIISRKSTKYTLLGKVQFGEVSLTISNTNRGDSGVYCCRIEVPGWFNDVKKNVRLELRRAT
# Legend:
# Experiment in all cases: glycan array binding signal (z-score within array); higher = stronger binding
# Conditions in all cases: glycan notation: IUPAC condensed, linker removed
# [1] = biological target: Fuc(a1-2)Gal(b1-3)GalNAc(b1-3)Gal(a1-4)Gal(b1-4)Glc
# How it was run: (§1)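 The Consortium for Functional Glycomics database supplied 3228 glycan arrays, of which those lacking an available protein sequence were dropped. The binding signal, a within-array Z-score, was averaged across arrays of the same protein sequence and across linkers. Negative scores can be read as non-binding.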
# [2] = biological target: Fuc(a1-2)Gal(b1-3)GalNAc(b1-3)Gal(b1-4)Glc
# How it was run: as §1
# Fuc(a1-2)Gal(b1-4)Glc = biological target: Fuc(a1-2)Gal(b1-4)Glc
# How it was run: as §1
# [3] = biological target: Fuc(a1-2)Gal(b1-4)GlcNAc(b1-3)Gal(b1-4)GlcNAc
# How it was run: as §1
# [4] = biological target: Fuc(a1-3)[Gal3S(b1-4)]GlcNAc
# How it was run: as §1
# Gal(a1-4)Gal(b1-4)Gal = biological target: Gal(a1-4)Gal(b1-4)Gal
# How it was run: as §1
# Gal(a1-6)Glc = biological target: Gal(a1-6)Glc
# How it was run: as §1
# [5] = biological target: Gal(b1-3)[Fuc(a1-4)]GlcNAc(b1-3)Gal(b1-4)GlcNAc
# How it was run: as §1
# [6] = biological target: Gal(b1-3)[Neu5Ac(a2-6)]GlcNAc
# How it was run: as §1
# [7] = biological target: Gal(b1-3)[Neu5Ac(a2-6)]GlcNAc(a1-4)Gal(b1-4)Glc
# How it was run: as §1
# [8] = biological target: Gal(b1-4)GalNAc(b1-3)[Fuc(a1-2)]Gal(b1-4)GlcNAc
# How it was run: as §1
# GalNAc(b1-4)GlcNAc = biological target: GalNAc(b1-4)GlcNAc
# How it was run: as §1
# GlcA(b1-6)Gal = biological target: GlcA(b1-6)Gal
# How it was run: as §1
# GlcNAc(b1-3)Gal = biological target: GlcNAc(b1-3)Gal
# How it was run: as §1
# [9] = biological target: GlcNAc(b1-3)[GlcNAc(b1-4)][GlcNAc(b1-6)]GlcNAc
# How it was run: as §1
# [10] = biological target: GlcNAc(b1-4)GlcNAc(b1-4)GlcNAc
# How it was run: as §1
# [11] = biological target: Man(a1-2)Man(a1-2)Man(a1-3)Man
# How it was run: as §1
# [12] = biological target: Man(a1-2)Man(a1-2)Man(a1-3)[Man(a1-2)Man(a1-6)[Man(a1-3)]Man(a1-6)]Man(b1-4)GlcNAc(b1-4)GlcNAc
# How it was run: as §1
# [13] = biological target: Man(a1-3)[Man(a1-6)]Man(b1-4)GlcNAc(b1-4)GlcNAc
# How it was run: as §1
# Man(b1-4)GlcNAc = biological target: Man(b1-4)GlcNAc
# How it was run: as §1
# [14] = biological target: Neu5Ac(a2-3)Gal(b1-3)GlcNAc6S
# How it was run: as §1
# [15] = biological target: Fuc(a1-2)Gal(b1-4)[Fuc(a1-3)]GalNAc(b1-3)Gal(b1-4)[Fuc(a1-3)]GlcNAc
# How it was run: as §1
# [16] = biological target: Fuc(a1-2)Gal(b1-4)[Fuc(a1-3)]GalNAc(b1-3)Gal(b1-4)[Fuc(a1-3)]GlcNAc(b1-3)Gal(b1-4)[Fuc(a1-3)]GalNAc
# How it was run: as §1
# [17] = biological target: Fuc(a1-2)[GalNAc(a1-3)]Gal(b1-4)[Fuc(a1-3)]GlcNAc
# How it was run: as §1
# [18] = biological target: Fuc(a1-3)[Gal(b1-4)]Glc6S
# How it was run: as §1
# Fuc(b1-3)GlcNAc = biological target: Fuc(b1-3)GlcNAc
# How it was run: as §1
# Gal(b1-2)Gal = biological target: Gal(b1-2)Gal
# How it was run: as §1
# Gal(b1-3)Gal = biological target: Gal(b1-3)Gal
# How it was run: as §1
# GlcA(b1-3)Gal = biological target: GlcA(b1-3)Gal
# How it was run: as §1
# [19] = biological target: Man(a1-2)Man(a1-2)Man(a1-6)[Man(a1-3)]Man
# How it was run: as §1
# [20] = biological target: Man(a1-2)Man(a1-3)[Man(a1-6)]Man(a1-6)[Man(a1-2)Man(a1-3)]Man(b1-4)GlcNAc(b1-4)GlcNAc
# How it was run: as §1
# [21] = biological target: Neu5Ac(a2-3)Gal(b1-3)GlcNAc
# How it was run: as §1
# [22] = biological target: Neu5Ac(a2-3)Gal(b1-4)GlcNAc(b1-3)Gal(b1-3)GlcNAc
# How it was run: as §1
# [23] = biological target: Neu5Ac(a2-8)Neu5Ac(a2-3)[GalNAc(b1-4)]Gal(b1-4)Glc
# How it was run: as §1
# [24] = biological target: Neu5Ac(a2-8)Neu5Ac(a2-8)Neu5Ac(a2-3)[GalNAc(b1-4)]Gal(b1-4)Glc
# How it was run: as §1
# [25] = biological target: Neu5Gc(a2-3)Gal(b1-3)GlcNAc
# How it was run: as §1
Binder,glycan array binding signal (z-score) [1],glycan array binding signal (z-score) [2],glycan array binding signal (z-score) (Fuc(a1-2)Gal(b1-4)Glc),glycan array binding signal (z-score) [3],glycan array binding signal (z-score) [4],glycan array binding signal (z-score) (Gal(a1-4)Gal(b1-4)Gal),glycan array binding signal (z-score) (Gal(a1-6)Glc),glycan array binding signal (z-score) [5],glycan array binding signal (z-score) [6],glycan array binding signal (z-score) [7],glycan array binding signal (z-score) [8],glycan array binding signal (z-score) (GalNAc(b1-4)GlcNAc),glycan array binding signal (z-score) (GlcA(b1-6)Gal),glycan array binding signal (z-score) (GlcNAc(b1-3)Gal),glycan array binding signal (z-score) [9],glycan array binding signal (z-score) [10],glycan array binding signal (z-score) [11],glycan array binding signal (z-score) [12],glycan array binding signal (z-score) [13],glycan array binding signal (z-score) (Man(b1-4)GlcNAc),glycan array binding signal (z-score) [14],glycan array binding signal (z-score) [15],glycan array binding signal (z-score) [16],glycan array binding signal (z-score) [17],glycan array binding signal (z-score) [18],glycan array binding signal (z-score) (Fuc(b1-3)GlcNAc),glycan array binding signal (z-score) (Gal(b1-2)Gal),glycan array binding signal (z-score) (Gal(b1-3)Gal),glycan array binding signal (z-score) (GlcA(b1-3)Gal),glycan array binding signal (z-score) [19],glycan array binding signal (z-score) [20],glycan array binding signal (z-score) [21],glycan array binding signal (z-score) [22],glycan array binding signal (z-score) [23],glycan array binding signal (z-score) [24],glycan array binding signal (z-score) [25]
B1,2.01,4.24,0.347,-0.268,-0.469,4.24,0.38,-0.231,-0.484,4.83,-0.367,-0.366,-0.483,-0.16,-0.077,-0.364,5.4,-0.449,-0.197,0.106,-0.045,–,–,–,–,–,–,–,–,–,–,–,–,–,–,–
B2,-0.142,–,–,–,–,0.491,–,–,–,–,-0.991,–,2.97,–,-0.523,–,–,–,–,1.06,2.45,-0.799,0.195,0.41,2.31,-0.108,1.47,0.543,6.6,0.353,-0.137,-0.547,-0.655,-0.484,-0.741,-0.343
